# Screens deposited in PubChem BioAssay by several laboratories.
# VCAM1 TNFa inh: inhibitors of TNFa-induced VCAM1 expression, primary screen, imaging, HUVEC, TNFa stimulus, immunofluorescence; HUVEC TNFa-induced VCAM-1 immunofluorescence, high-content imaging; inhibition, % at 2 µM; actives 0.48% (n = 95,000); AID 802, 2007;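 active = inhibition above the batch mean plus 3 SD, with images confirmed as a hit by eye, cut at about 37% in these data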
# NFkB transloc pot: enhancers of NFkB p65 translocation in HUVEC – imaging, IL-1B stimulus, high-content imaging, primary screen. HUVEC IL-1B NFkB p65 nuclear translocation imaging. activation, % at 2 µM. actives 0.3% (n = 94,000). AID 819, 2007;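 active = activation above 40%, about the mean plus 3 SD, also judged a hit on visual image review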;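 also: percent activation is computed from the nuclear over cytoplasmic p65 intensity ratio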
# IL1B cytotox: cytotoxicity in IL-1B stimulated HUVEC, primary screen, cytotoxicity control for IL-1B NFkB translocation project, imaging, Hoechst nuclear count, IL-1B stimulus; HUVEC cell count loss; cell count reduction, % at 2 µM; actives 0.41% (n = 94,000); AID 845, 2007;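 active = cell count reduction more than 3 SD above the screen-wide mean, cut at about 70% in these data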
# Phagocytosis inh: inhibitors of macrophage phagocytosis, primary screen, imaging, J774A.1 cells, IgG beads; J774A.1 macrophage IgG-bead phagocytosis; inhibition, % at 5 µM; actives 0.07% (n = 110,000); AID 1029, 2008;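 active = inhibition above the mean of the plate negative controls plus 5 SD, cut at about 13% in these data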;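 also: phagocytic index as fraction of beads internalized from green versus red external bead signal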
# NFkB transloc inh: inhibitors of IL-1B driven NFkB p65 nuclear import, primary screen, imaging, HUVEC, IL-1B stimulus, high-content imaging. AID 796, 2007. inhibition, % at 2 µM. HUVEC IL-1B NFkB p65 nuclear translocation imaging. actives 0.43% (n = 94,000);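 active = inhibition above about 30% together with a positive call from visual inspection of the well image, limit read from the data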;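 also: nuclear over cytoplasmic p65 intensity ratio measured by imaging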
# HUVEC tox TNFa: cytotoxicity in TNFa-stimulated HUVEC, primary screen, cytotoxicity control for VCAM1 expression modulator project, imaging, Hoechst nuclei count. HUVEC TNFalpha-stimulated, Hoechst cell count. cell count reduction, % at 2 µM. actives 0.17% (n = 93,000). AID 848, 2007;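 active = cell count reduction exceeding the screen mean by over 5 SD, scaled to untreated wells per plate, cut at about 78% in these data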;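 also: cells counted after 24 h of TNF alpha exposure following the 1 h pretreatment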
# Numbers stand for hits; i = inactive; nt = no result given; + = active, no number; ! = not confirmed by another sample. Most compounds without a hit are left out; they make up all but 1.2% or so of the library.
SMILES,VCAM1 TNFa inh,NFkB transloc pot,IL1B cytotox,Phagocytosis inh,NFkB transloc inh,HUVEC tox TNFa
Cc1ccc(C(C)C)c(OCCNS(C)(=O)=O)c1,i,i,84.2,i,i,i
CCC(C)NC(=O)c1ccc([N+](=O)[O-])c(Cl)c1 (stereo not drawn),nt,nt,nt,i,nt,nt
COc1cc(CN(C)Cc2ccccc2)cc(OC)c1O,i,i,i,nt,i,nt
Cc1cccc(NC(=O)c2cc(NC(=O)c3ccccc3)ccc2N2CCCCC2)c1,i,i,i,i,i,i
CCN(CC)CCN1C(=O)C(=O)/C(=C(/O)c2ccc(OC)cc2)C1c1ccco1 (stereo not drawn),i,i,i,i,i,i
Cc1ccc2nc(-c3ccc(Br)o3)oc(=O)c2c1,i,i,i,i,i,i
CC(=NCCN1CCN(C(C)=C2C(=O)c3ccccc3C2=O)CC1)C1=C(O)CC(C)(C)CC1=O,nt,nt,nt,i,nt,nt
O=C(N/N=C/c1ccc[nH]1)c1sc2ccccc2c1Cl,38,i,i,nt,i,i
CCc1nc2oc3ccccc3c(=O)c2c(=O)n1CCOC,87.0,i,i,i,i,96.9
CC(C)c1cc(C(F)(F)F)n2nc(C(=O)O)cc2n1,i,i,i,i,i,i
O=C(COC(=O)c1ccccc1C(=O)c1ccc(Cl)c([N+](=O)[O-])c1)NC1CCCCCC1,87,i,i,i,83,i
Cc1cc(C)cc(OCC(=O)Nc2ccc(F)cc2)c1,i,i,84.5,i,i,i
CCOC(=O)C1C(=O)NC(N2CCN(Cc3ccccc3)CC2)=NC1c1ccco1 (stereo not drawn),i,i,i,nt,i,i
Cc1cc(N2CC(C(=O)NCc3cccs3)CC2=O)ccc1C(C)C (stereo not drawn),i,i,i,i,46,i
COc1ccc(-c2cc(-c3n[nH]c(=S)n3-c3cc(OC)ccc3OC)[nH]n2)cc1,nt,nt,nt,i,nt,nt
N=c1nc(N)nc2n1NC(c1ccc(F)cc1)=CS2,55,i,i,i,i,i
CCOc1ccc(C=O)cc1CN1CCCCC1,95,i,i,i,i,84
CCOc1ccc(/C=C/[N+](=O)[O-])c2ccccc12,i,i,i,nt,61,i
C=CCn1c(SCc2c(C)noc2C)nc2ccccc2c1=O,60,i,i,i,i,i
CCOc1cc(CN2CCCCC2)ccc1OC,i,i,i,i,i,i
CC1(C)C=C(c2ccc(O)cc2)CC(C)(C)N1,i,i,i,i,45.3,i
O=C(CN1CCCCC1)N1CCCc2ccccc21,i,i,i,i,i,i
Cc1cccc(-n2c(O)c(C=NC3CCS(=O)(=O)C3)c3ccccc3c2=O)c1 (stereo not drawn),i,i,i,i,i,i
OCCN1CCOCCN(CCO)CCN(CCO)CC1,i,nt,nt,i,nt,i
CCCC(=O)Nc1nc(-c2ccccc2)ns1,nt,nt,nt,i,nt,nt
SMILES,VCAM1 TNFa inh,NFkB transloc pot,IL1B cytotox,Phagocytosis inh,NFkB transloc inh,HUVEC tox TNFa
CCc1ccc2oc(-c3cc(N)ccc3O)nc2c1,39,i,i,i,i,i
CCN(CC)c1ccc(/C=N/NC(=O)CCC(=O)NCc2ccccc2)c(O)c1,nt,nt,nt,i,nt,nt
CCOC(=O)c1cc2c(=O)n3ccccc3nc2n(CCCOC)c1=NC(=O)c1cccnc1,i,44,i,nt,i,i
O=C(OCc1ccc(Cl)cc1Cl)c1ccncc1,i,126,i,i,i,i
COc1ccc(Cn2c(CCC(=O)Nc3ccc(C)cc3)nc3cccnc32)cc1,i,nt,nt,nt,nt,i
CCOc1ccc2[nH]c(C)c(CN3CCCCC3)c(=O)c2c1,i,i,i,i,i,i
CCOc1ccccc1N1CCN(C(=O)c2ccncc2)CC1,i,i,i,i,i,i
COc1ccc(Cn2c(CCC(=O)O)nc3cccnc32)cc1,93,i,i,i,i,i
COc1ccc(/C=N/NC(=O)Cc2csc(Nc3cccc(C(F)(F)F)c3)n2)cc1C,i,nt,nt,nt,nt,i
Cc1nnc(SCc2cn3ccsc3n2)n(N)c1=O,62,i,i,i,i,82
CC(CCc1ccccc1)NC(=O)c1cccnc1 (stereo not drawn),i,i,i,i,58,i
NCCN1CCN(CCN)CC1,94,i,i,i,i,i
O=c1c(-c2ccc(Br)cc2)coc2c(CN3CCOCC3)c(O)ccc12,62.2,i,i,i,i,i
CC(NC(=O)COc1ccc(-c2nnco2)cc1)c1ccc(Cl)cc1Cl (stereo not drawn),nt,nt,nt,i,nt,nt
COc1ccc(-c2cc(C(F)(F)F)n3nc(C(=O)Nc4cc(C)on4)cc3n2)cc1OC,95.1,i,i,i,i,i
CCOc1ccc(C(=O)NCC2CCCO2)cc1 (stereo not drawn),i,56,i,i,i,i
CCCNC(=O)CC1Sc2ccccc2NC1=O (stereo not drawn),nt,43.3,i,i,i,nt
CSc1nc(N(C)NC(=O)c2ccc(Cl)cc2)c2ccccc2n1,i,i,i,i,34,i
O=C(CCN1CCc2ccccc2C(c2ccccc2)C1)c1ccc2c(c1)OCCO2 (stereo not drawn),i,i,i,i,34,i
COc1ccc2nc(SCC(=O)N3CCN(c4ccccc4F)CC3)c(C#N)cc2c1,i,i,i,nt,45.6,i
O=C(Nc1nccs1)C1CCCN1S(=O)(=O)c1ccc(F)cc1 (stereo not drawn),i,i,i,+,i,i
CCC(=O)Nc1nc(-c2ccccc2)ns1,58,i,i,nt,i,nt
COc1ccc(S(=O)(=O)N2CCCC(C(=O)O)C2)cc1 (stereo not drawn),i,i,i,nt,34,i
COc1cc(/C=C(/NC(=O)c2ccccc2)C(=O)Nc2ccc(O)cc2)c([N+](=O)[O-])cc1OC,nt,nt,nt,i,nt,nt
COc1ccc(/C=N/NC(=O)OC(C)(C)C)cc1OC,nt,nt,nt,i,nt,nt
SMILES,VCAM1 TNFa inh,NFkB transloc pot,IL1B cytotox,Phagocytosis inh,NFkB transloc inh,HUVEC tox TNFa
O=[N+]([O-])/C=C/c1c(OCc2ccccc2)ccc2ccccc12,56,i,i,nt,i,i
O=C(CN1C(=O)C2C3c4ccccc4C(c4ccccc43)C2C1=O)Nc1ccccc1C(=O)O (stereo not drawn),nt,nt,nt,i,nt,nt
CCOC(=O)c1nc(Nc2ccc(C(=O)O)cc2)c2ccccc2n1,i,i,i,i,i,i
CC(=O)NC1(C(F)(F)F)N=C(c2ccccc2)NC1=O (stereo not drawn),nt,nt,nt,i,nt,nt
O=C(Oc1ccc(F)cc1C(=O)/C=C/c1cccs1)c1cccc([N+](=O)[O-])c1,i,i,i,nt,31,i
C/C(=N\Nc1nc(Cl)c(Cl)cc1Cl)c1ccc(S(=O)(=O)NCc2ccco2)cc1,nt,nt,nt,i,nt,nt
Fc1ccc(CNC(=S)NC2CCCC2)cc1,nt,nt,nt,i,nt,nt
O=C(N/N=C/c1cccs1)c1n[nH]c2c1CCC2,nt,nt,nt,i,nt,nt
CCOc1ccccc1/C=N/Nc1ccccc1[N+](=O)[O-],59,i,i,i,i,i
